Bioassay records: PubChem BioAssay, National Center for Advancing Translational Sciences (NCATS)
The list is not random: actives were taken first. Their share in the collection is about 0.45%.
Pin1 inhibitor: qHTS Assay to Find Inhibitors of Pin1. actives 0.009% (n = 390,000). Peptidyl-prolyl cis-trans isomerase NIMA-interacting 1 (Homo sapiens), Q13526. Pin1 FP peptide displacement, HiFluor488, 10 min. AID 504891, 2011. Potency, µM (highest dose often 115 µM), inactives show top-dose activity, negative = inhibition, hits mostly inhibitors; active = well fitted inhibition curve with a large enough effect in the polarisation, with a control signal flat, not every such curve was filed as active; inconclusive = small, poorly fitted or top-dose-only effect, or effect the other way, or a change in a side signal; inactive = no such curve, though single readings can be large or run the other way; the % refers to the polarisation
Target sequence (Q13526 whole entry, looked up): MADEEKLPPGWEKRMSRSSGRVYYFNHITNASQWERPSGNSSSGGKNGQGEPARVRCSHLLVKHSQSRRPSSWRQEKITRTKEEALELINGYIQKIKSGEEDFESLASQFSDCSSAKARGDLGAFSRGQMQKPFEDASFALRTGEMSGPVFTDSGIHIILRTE
Anesthetic bind: qHTS Assay for Identification of Novel General Anesthetics. AID 485281, 2010. Potency, µM (highest dose often 77.5 µM), for the others: at the top dose activity change, negative = displacement, usual class: inhibitors. actives 0.074% (n = 350,000). apoferritin/1-aminoanthracene competitive binding, fluorescence; note: nearly all actives have a fitted effect of over 20% in size
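Probe: 1-aminoanthracene (50% saturated, PBS). Protein: horse-spleen apoferritin, 10 uM. Incubation: 10 min, room temperature. Detection: 380 nm excitation, 535 nm emission. Analysis: normalized response, four-parameter Hill.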
FEN1 inh: qHTS Assay for the Inhibitors of Human Flap endonuclease 1 (FEN1). P39748. Recombinant FEN1 flap cleavage, fluorescence, 15 min. Potency, µM (series often up to 114 µM), without a hit: at the top dose activity change, negative = inhibition, actives largely listed as inhibitors. actives 0.35% (n = 390,000). AID 588795, 2011; note: nearly all actives have a fitted effect of over 65% in size
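With each library titrated from low to high concentration, compounds met 10 nM FEN1 for 15 min at room temperature before 50 nM substrate was added; readings at 0 and 15 min fed four-parameter Hill curve fits.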
B2AR arrestin: qHTS assay of beta-arrestin-biased ligands of beta2-adrenergic receptor. beta-arrestin recruitment to beta2AR, cell-based reporter. Potency, µM (series often up to 46.1 µM), for inactives: at the highest dose activation, actives largely listed as activators. actives 0.02% (n = 330,000). Beta-2 adrenergic receptor (Homo sapiens), P07550;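 note: 0% = DMSO controls and full agonism = EC100 isoproterenol or metaproterenol; nearly all actives have a fitted effect of over 65% in size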
Target sequence (P07550 whole entry, looked up): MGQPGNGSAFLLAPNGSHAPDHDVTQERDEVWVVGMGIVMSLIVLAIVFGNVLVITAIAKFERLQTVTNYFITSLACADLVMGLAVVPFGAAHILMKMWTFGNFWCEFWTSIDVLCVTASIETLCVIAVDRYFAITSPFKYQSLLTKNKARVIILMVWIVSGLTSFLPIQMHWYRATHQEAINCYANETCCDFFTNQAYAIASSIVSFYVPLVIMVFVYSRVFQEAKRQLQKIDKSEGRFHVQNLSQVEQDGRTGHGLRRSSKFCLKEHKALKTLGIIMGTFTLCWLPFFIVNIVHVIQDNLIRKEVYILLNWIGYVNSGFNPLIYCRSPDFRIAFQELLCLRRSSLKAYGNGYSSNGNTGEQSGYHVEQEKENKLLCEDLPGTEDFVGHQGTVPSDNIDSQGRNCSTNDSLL
PGK inhibitor: qHTS Assay to Find Inhibitors of Phosphoglycerate Kinase | Phosphoglycerate kinase, glycosomal (Trypanosoma brucei brucei), P07378 | PGK/GAPDH coupled, Kinase-Glo luminescence, 60 min | Potency, µM (titrated, usually from 57.5 µM), for the others: top-dose activity change, negative = inhibition, actives largely listed as inhibitors | actives 0.043% (n = 380,000) | AID 602233, 2012; note: nearly all actives have a fitted effect of over 60% in size
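Recombinant glycosomal PGK reaction used 1,3-bisphosphoglycerate generated in-well by GAPDH (100nM final) in 100mM TEA pH 7.6, 5mM MgCl2, 0.01% Tween-20. After 60 minutes at room temperature, ATP was read by Kinase-Glo Plus luminescence end-point.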
Chronic BCR inh: qHTS Assay to Find Inhibitors of Chronic Active B-Cell Receptor Signaling; actives 0.05% (n = 340,000); ABC-DLBCL IkBa-CBG/CBR reporter, luminescence ratio, 4 h; Potency, µM (highest dose often 46.1 µM), without a hit: at the top dose activity change, negative = inhibition, usual class: inhibitors; active = well fitted inhibition curve with a large enough effect in the signal ratio, with a control signal flat, not every such curve was filed as active; inconclusive = small, poorly fitted or top-dose-only effect, or effect the other way, or a change in a side signal; the % refers to the signal ratio;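 note: plate controls were basal doxycycline-induced cells for no effect and cells given 10 µM MG132 for full effect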
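Compounds up to 46 uM were incubated four hours with TMD8 cells whose green CBG68 luciferase is fused to IkappaBalpha; red CBR luminescence normalised the signal, and concentration-effect curves were fitted to fusion, red and ratio data.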
* hit, by the source's call; i = inactive; ? = inconclusive; . = no result shown; [ ] = remark or other dose. Unless noted, calls come from the whole dose curve; as a rule, active = well fitted curve in the direction sought with a large enough effect; inconclusive = small, poorly fitted or top-dose-only effect, or another doubt; inactive = no such curve, though single readings can be large; an effect the other way counts as inactive or inconclusive. Unless noted, % is set by controls: 0 for no effect and ±100 for the full control effect; potency is the fitted concentration of half-maximal effect.

SMILES | Pin1 inhibitor | Anesthetic bind | FEN1 inh | B2AR arrestin | PGK inhibitor | Chronic BCR inh
COc1cc2c(NC3CCN(C)CC3)nc(N3CCCN(C)CC3)nc2cc1OCC1CCCCN1 (stereo not given) | . | . | 20µM* | . | . | .
COc1cc(O)c(C(C)=O)c(OC)c1 | -5% | -13% | 13% | . | -4% | .
Nc1c(C(=O)Nc2nccs2)sc2nc(-c3cccs3)cc(C(F)(F)F)c12 | ? | 113% | -5% | 0% | -9% | ?
COc1cc(O)c2c(c1)C(=O)c1cc(C)cc(O)c1C2=O | . | -3% | . | . | . | .
C=N[C@H](C(=O)N[C@@H]1C(=O)N2[C@@H]1SC(C)(C)[C@@H]2C(=O)O)c1ccccc1 | . | -3%[29.3 µM] | . | . | . | .
COc1cc2c(NC3CCN(C)CC3)nc(N3CCCN(C)CC3)nc2cc1OCCCCCN | . | . | 8.9µM* | . | . | .
CCC(=O)c1ccc(OCC(=O)OCC(=O)NC2CCCCCCC2)cc1 | 5% | 5.6µM* | 15% | 0% | -2% | -4%
O=C(C[N+]12CN3CN(CN(C3)C1)C2)c1ccc(O)c(O)c1 | . | . | 14µM* | . | . | .
O=[S+]([O-])(c1ccc2c(c1)OCCO2)N1CCN([S+](=O)([O-])c2ccccc2Br)CC1 | -15% | . | . | . | . | .
CN=c1scc(-c2cccs2)n1/N=C/c1ccc(O)c(O)c1O | ? | 2% | 35µM* | 0% | -17% | 7%
Cc1ccc(-c2csc3nc4c5ccccc5c(NCCCN(C)C)nn4c(=O)c23)cc1 | 4% | -11% | 20µM* | -1% | i | -7%
COc1ccc(Cn2ccnc2SCC(=O)NC2CCCC2)cc1 | 0% | 35µM* | 7% | 0% | i | -6%
O=C(NC1CCc2ccccc21)c1cc(COc2cncc(Cl)c2)on1 (stereo not given) | -10% | 45µM* | -23% | -1% | -9% | ?
O=c1c2cc(F)ccc2sn1-c1ccc(F)cc1 | -11% | . | 79µM* | 0% | 2% | ?
Cn1c2cc(S(C)(=O)=O)sc2c2cnn(Cc3ccccc3F)c(=O)c21 | 14% | . | . | . | . | .
CC1=CC(C)(C)N2C(=O)C(=O)c3cc(OC(=O)c4ccco4)cc1c32 | 6% | ? | 8% | 0% | i | 11µM*
CCc1cc2c(s1)c1cnn(Cc3ccccc3F)c(=O)c1n2C | 0% | . | . | . | . | .
COc1ccc(C2Oc3ccccc3C(=O)N2Cc2ccccc2)cc1COc1ccc(NC(C)=O)cc1 (stereo not given) | 11% | . | . | . | . | .
COC(=O)/C=c1/sc2nc3ccccc3n2c1=O | -2% | -18% | 3% | 0% | -3% | -20%
CCOc1cc(CNc2ccc3cn[nH]c3c2)ccc1OC | -4% | -1% | 35µM* | -1% | 0% | ?
CSc1ccc(CNC(=O)c2cc3c(=O)n(Cc4ccco4)ccc3nc2C)cc1 | 18% | -3% | 89µM* | . | i | .
O=C(OCC1OC(OC(=O)c2cc(O)c(O)c(OC(=O)c3cc(O)c(O)c(O)c3)c2)[C@@H](OC(=O)c2cc(O)c(O)c(OC(=O)c3cc(O)c(O)c(O)c3)c2)C(OC(=O)c2cc(O)c(O)c(OC(=O)c3cc(O)c(O)c(O)c3)c2)C1OC(=O)c1cc(O)c(O)c(OC(=O)c2cc(O)c(O)c(O)c2)c1)c1cc(O)c(O)c(OC(=O)c2cc(O)c(O)c(O)c2)c1 (stereo not given in full) | . | -16% | . | . | . | .
O=C(CCS(=O)(=O)c1ccc(Br)cc1)NCc1ccco1 | -3% | -3% | -2% | 3% | 13µM* | -8%
COc1ccc(/C=N\NC(=O)c2cc(O)c(O)c(O)c2)cc1CN1CCN(c2ccc(F)cc2)CC1 | -1% | ? | 14µM* | -1% | 3% | ?
CN(C)c1ccc(/C=C2\C=Cc3ccccc32)cc1Cl | . | . | 0% | . | . | .
SMILES | Pin1 inhibitor | Anesthetic bind | FEN1 inh | B2AR arrestin | PGK inhibitor | Chronic BCR inh
COc1ccc(C2=CC3=C(Br)C(=O)C(C)(OC(=O)c4ccc(Cl)nc4)C(=O)C3=CO2)cc1 (stereo not given) | ? | -2% | ? | -1% | ? | ?
O=c1[nH]c2ccccc2c2nc3ccccn3c12 | 0% | 147% | ? | 0% | 0% | ?
O=C(O)c1ccccc1NC(c1ccccc1)c1ccc2cccnc2c1O (stereo not given) | ? | . | -11% | . | -1% | .
O=[N+]([O-])c1cc(/C=N/n2c(-c3ccncc3)n[nH]c2=S)ccc1Cl | ? | -15% | 50µM* | -1% | -19% | ?
CN(CC(=O)O/N=C(\N)c1cccc([N+](=O)[O-])c1)S(=O)(=O)c1ccccc1 | -14% | 28µM* | 0% | 0% | -10% | ?
COc1cc2nc(N3CCCN(C)CC3)nc(OC3CCN(C)CC3)c2cc1OC | . | . | -27% | . | . | .
Cc1ccc(S(=O)(=O)NN2C(=O)/C(=C/c3ccc(C(=O)O)cc3)SC2=S)cc1 | ? | -10% | 50µM* | -1% | -1% | 4%
O=[N+]([O-])c1cc(CN2CCOCC2)c2cccnc2c1O | ? | -18% | 28µM* | 0% | 2% | 6%
O=C1CCc2cc(-c3csc(-c4ccc(O)cc4)n3)ccc2N1 | . | . | -19% | . | . | .
COc1cc(Cn2ncc3c4sc(C)cc4n(C)c3c2=O)cc(OC)c1 | 1% | . | . | . | . | .
O=C(NCc1ccccc1)n1cc(P(=S)(c2ccccc2)c2ccccc2)c2ccccc21 | 0% | . | . | . | . | .
Cc1cc2c(s1)c1cnn(Cc3ccccc3Br)c(=O)c1n2C | 0% | . | . | . | . | .
CCc1cccc(NC(=O)CN2C(=O)CCc3cc(S(=O)(=O)N4CCOCC4)ccc32)c1 | 0% | -2% | -4% | . | -8% | .
CC[N+](CC)(CC)c1ccc(/C=C/c2ccc3ccccc3n2)cc1 | . | . | 40µM* | . | . | .
CC1Cc2ccccc2N1C(=O)COC(=O)c1ccc([N+](=O)[O-])o1 (stereo not given) | -5% | . | 28µM* | 0% | 0% | -3%
S=c1[nH]nc(-c2ccccc2)n1/N=C/C=C/c1ccco1 | -2% | -10% | 1% | 0% | 1% | 8%
Cc1cc(C)n2ncc(C(=O)Nc3ccccc3)c2n1 | 12% | . | . | . | . | .
COc1ccc(C2=CC3=C(Br)C(=O)C(C)(OC(=O)C4CCCC4)C(=O)C3=CO2)cc1 (stereo not given) | ? | -5% | ? | 0% | 18µM* | 18%
Cc1c(P(=S)(c2ccccc2)c2ccccc2)c2ccccc2n1C(=O)NCc1ccccc1 | 3% | . | . | . | . | .
